This is part of a sample that, as a whole, favours compounds with a hit. Of some 79,000 tested, about 15% had one in any assay. Activity calls are given as the source filed them. Cut-off read from the data, not from the text of the source: active = growth inhibition above about 70%; inactive = the rest.
What was measured:
[1] = NCI Yeast Anticancer Drug Screen. Data for the rad52 strain (AID 147);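 note: 0% = growth of vehicle-treated control cultures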; conditions: S. cerevisiae rad52 mutant growth inhibition, stronger effect = higher value
Method in brief: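 Genetically altered yeast (DNA damage repair defect) treated with compound; inhibition calculated relative to vehicle.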

[2] = NCI Yeast Anticancer Drug Screen. Data for the wt1 strain (AID 149);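 note: 0% = growth of vehicle-treated wt1 cultures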; conditions: S. cerevisiae wt1 strain (SPY 50644) growth inhibition, stronger effect = higher value
Method in brief: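 Measured: growth of wt1 yeast under compound versus vehicle treatment, reported as inhibition.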

[3] = NCI Yeast Anticancer Drug Screen. Data for the rad50EPP+ strain (AID 151);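 note: 0% = growth of vehicle-treated control cultures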; conditions: S. cerevisiae rad50 mutant strain, stronger effect = higher value
Method in brief: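 Strain rad50EPP+; compound exposure; % growth inhibition vs vehicle.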

[4] = NCI Yeast Anticancer Drug Screen. Data for the rad50 strain (AID 155);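 note: 0% = growth of vehicle-only cultures of the same strain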; conditions: S. cerevisiae rad50 strain growth inhibition, stronger effect = higher value
Method in brief: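 Growth of the mutant yeast was measured after compound exposure and referenced to vehicle-treated cultures.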

[5] = NCI Yeast Anticancer Drug Screen. Data for the mec2-1 strain (AID 157); conditions: S. cerevisiae mec2-1 strain, stronger effect = higher value
Method in brief: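 Cells of the genetically defined mec2-1 yeast strain are incubated with test compound. Inhibition of growth is calculated against vehicle-treated controls.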

[6] = NCI Yeast Anticancer Drug Screen. Data for the rad14 strain (AID 159);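 note: 0% = growth of vehicle-treated control cultures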; conditions: S. cerevisiae rad14 strain growth inhibition, stronger effect = higher value
Method in brief: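 Here, inhibition of yeast growth was measured after compound exposure, using a strain with a genetic defect in DNA damage repair and vehicle-treated cultures as the reference.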

[7] = NCI Yeast Anticancer Drug Screen. Data for the sgs1 mgt1 strain (AID 161);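 note: 0% = growth of cultures given vehicle only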; conditions: S. cerevisiae sgs1 mgt1 strain, stronger effect = higher value
Method in brief: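 Read-out: growth inhibition vs vehicle controls. Cells: mutant yeast strain deficient in DNA damage repair.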

[8] = NCI Yeast Anticancer Drug Screen. Data for the CLN2oe strain (AID 163);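 note: 0% = growth of vehicle-only control cultures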; conditions: S. cerevisiae CLN2oe strain, stronger effect = higher value
Method in brief: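 Strain altered in cell-cycle control, incubated with compound; growth compared to solvent-treated controls.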

[9] = NCI Yeast Anticancer Drug Screen. Data for the cln2 rad14 strain (AID 165);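 note: 0% = growth equal to vehicle treated cultures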; conditions: S. cerevisiae cln2 rad14 strain, stronger effect = higher value
Method in brief: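 The screen exposed genetically defined yeast (cln2 rad14) to test compounds and scored growth inhibition relative to vehicle-treated controls.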

[10] = NCI Yeast Anticancer Drug Screen. Data for the wt2 strain (AID 169);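 note: 0% = growth of vehicle-treated yeast cultures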; conditions: S. cerevisiae wt2 strain growth inhibition, stronger effect = higher value
Method in brief: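 Steps: yeast strain treated with compound; growth recorded; inhibition calculated relative to cultures given vehicle alone.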

[11] = NCI Yeast Anticancer Drug Screen. Data for the mlh1 strain (AID 171);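 note: 0% = growth of vehicle-treated control cultures of the same strain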; conditions: S. cerevisiae mlh1 strain growth inhibition, stronger effect = higher value
Method in brief: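 Yeast screen: mutant strain plus compound, growth scored against vehicle control wells.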

[12] = NCI Yeast Anticancer Drug Screen. Data for the sgs1 strain (AID 173);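 note: 0% = growth of vehicle-only control cultures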; conditions: S. cerevisiae sgs1 mutant, stronger effect = higher value
Method in brief: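 Inhibition of yeast growth served as the measure. The mutant strain was treated with each compound, and growth was normalised to cultures receiving vehicle alone.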

[13] = NCI Yeast Anticancer Drug Screen. Data for the mlh1 rad18 strain (AID 175); conditions: S. cerevisiae mlh1 rad18 strain growth inhibition, stronger effect = higher value
Method in brief: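 Compound-treated yeast growth, normalised to vehicle controls. Strain bears defined DNA repair mutations.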

[14] = NCI Yeast Anticancer Drug Screen. Data for the rad18 strain (AID 177); conditions: S. cerevisiae rad18 mutant growth inhibition, stronger effect = higher value
Method in brief: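 Inhibition values reflect reduced yeast growth compared with vehicle-treated controls, using a strain engineered with a DNA damage repair defect.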

[15] = NCI Yeast Anticancer Drug Screen. Data for the bub3 strain (AID 167); conditions: S. cerevisiae bub3 mutant strain, stronger effect = higher value
Method in brief: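 Whole-cell yeast assay. The mutant strain was incubated with compounds, and growth inhibition was determined by comparison with vehicle-treated cells.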

[16] = NCI Yeast Anticancer Drug Screen. Data for the mgt1 strain (AID 153); conditions: S. cerevisiae mgt1 mutant growth inhibition, stronger effect = higher value
Method in brief: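 Read-out: yeast growth inhibition vs vehicle control. Strain mgt1, drawn from a panel altered in DNA damage repair or cell cycle control.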

[17] = at 5.0 µM (retest, dose inferred, filed as 0.5)
[18] = at 50.0 µM (retest, dose inferred, filed as 5.0)

Measured: growth inhibition

CCOC(=O)[C@H]1Nc2ccc(OC)cc2C2c3ccccc3CC21 (stereo partly drawn)
inactive: [1]; at 1.2 µM -22% | [1]; at 3.7 µM -27% | [1]; at 11.0 µM -20% | [1]; at 33.0 µM 57% | [2]; at 1.2 µM -29% | [2]; at 3.7 µM -27% | [2]; at 11.0 µM -25% | [2]; at 33.0 µM 50% | [3]; at 1.2 µM -25% | [3]; at 3.7 µM -19% | [3]; at 11.0 µM -23% | [3]; at 33.0 µM 10% | [3]; at 100.0 µM 4% | [4]; at 1.2 µM -21% | [4]; at 3.7 µM -12% | [4]; [17] 19% | [4]; at 11.0 µM -19% | [4]; at 33.0 µM 34% | [4]; [18] 9% | [5]; at 1.2 µM -48% | [5]; at 3.7 µM -21% | [5]; [17] -9% | [5]; at 11.0 µM -48% | [5]; at 33.0 µM 29% | [5]; [18] 13% | [5]; at 50.0 µM 34.1% | [6]; at 1.2 µM -54% | [6]; at 3.7 µM -49% | [6]; at 11.0 µM -50% | [6]; at 33.0 µM 0% | [7]; [17] 8% | [7]; [18] 53% | [7]; at 50.0 µM 55.5% | [8]; at 1.2 µM -23% | [8]; at 3.7 µM -28% | [8]; at 11.0 µM -21% | [8]; at 33.0 µM 39% | [9]; [17] 20% | [9]; [18] 37% | [9]; at 50.0 µM 57% | [10]; at 1.2 µM -4% | [10]; at 3.7 µM -14% | [10]; at 11.0 µM -7% | [10]; at 33.0 µM 55% | [11]; at 1.2 µM -29% | [11]; at 3.7 µM -21% | [11]; at 11.0 µM -38% | [11]; at 33.0 µM 46% | [12]; at 1.2 µM 22% | [12]; at 3.7 µM 15% | [12]; at 11.0 µM 24% | [13]; [17] -13% | [13]; [18] 34% | [13]; at 50.0 µM 60.4% | [14]; at 1.2 µM 1% | [14]; at 3.7 µM -9% | [14]; at 11.0 µM 3% | [14]; at 33.0 µM 56%
active: [1]; at 100.0 µM 90% | [2]; at 100.0 µM 90% | [4]; at 50.0 µM 70% | [4]; at 100.0 µM 91% | [5]; at 100.0 µM 88% | [6]; at 100.0 µM 82% | [8]; at 100.0 µM 89% | [10]; at 100.0 µM 85% | [11]; at 100.0 µM 86% | [12]; at 33.0 µM 71% | [12]; at 100.0 µM 90% | [14]; at 100.0 µM 93%

O=C(NCCCl)Sc1ccc(Cl)cc1
active: [1]; at 100.0 µM 99% | [2]; at 100.0 µM 80% | [3]; at 100.0 µM 90% | [4]; [18] 85% | [4]; at 50.0 µM 95.2% | [4]; at 100.0 µM 98% | [5]; [18] 82% | [5]; at 50.0 µM 99.3% | [5]; at 100.0 µM 85% | [6]; at 100.0 µM 75% | [7]; at 50.0 µM 84.5% | [15]; [18] 84% | [15]; at 50.0 µM 96.2% | [15]; at 100.0 µM 91% | [10]; at 100.0 µM 92% | [11]; at 100.0 µM 93% | [12]; at 100.0 µM 90% | [13]; [18] 84% | [13]; at 50.0 µM 97.8% | [14]; at 100.0 µM 93%
inactive: [1]; at 1.2 µM 3% | [1]; at 3.7 µM 7% | [1]; at 11.0 µM 10% | [1]; at 33.0 µM 55% | [2]; at 1.2 µM -3% | [2]; at 3.7 µM -3% | [2]; at 11.0 µM 0% | [2]; at 33.0 µM 21% | [3]; at 1.2 µM 3% | [3]; at 3.7 µM 7% | [3]; at 11.0 µM 22% | [3]; at 33.0 µM 56% | [4]; at 1.2 µM 4% | [4]; at 3.7 µM -7% | [4]; [17] -166% | [4]; at 11.0 µM 7% | [4]; at 33.0 µM 55% | [5]; at 1.2 µM 1% | [5]; at 3.7 µM 1% | [5]; [17] -52% | [5]; at 11.0 µM -10% | [5]; at 33.0 µM 13% | [6]; at 1.2 µM -1% | [6]; at 3.7 µM -7% | [6]; at 11.0 µM 2% | [6]; at 33.0 µM 33% | [7]; [17] -65% | [7]; [18] 53% | [8]; at 1.2 µM -1% | [8]; at 3.7 µM -2% | [8]; at 11.0 µM -2% | [8]; at 33.0 µM 9% | [8]; at 100.0 µM 60% | [9]; [17] -67% | [9]; [18] 8% | [9]; at 50.0 µM 42.8% | [15]; at 1.2 µM 2% | [15]; at 3.7 µM 0% | [15]; [17] -71% | [15]; at 11.0 µM 1% | [15]; at 33.0 µM 29% | [10]; at 1.2 µM 1% | [10]; at 3.7 µM 0% | [10]; at 11.0 µM 0% | [10]; at 33.0 µM 30% | [11]; at 1.2 µM -5% | [11]; at 3.7 µM 1% | [11]; at 11.0 µM 2% | [11]; at 33.0 µM 19% | [12]; at 1.2 µM 0% | [12]; at 3.7 µM 13% | [12]; at 11.0 µM 22% | [12]; at 33.0 µM 60% | [13]; [17] -141% | [14]; at 1.2 µM 0% | [14]; at 3.7 µM 3% | [14]; at 11.0 µM 5% | [14]; at 33.0 µM 44%

COC(=O)C1=C(C(=O)OC)C(C(=O)OC)C(C(=O)OC)C(C(=O)OC)(C(=O)OC)C(C(=O)OC)=C1C(=O)OC (stereo not drawn)
inactive: [1]; at 1.2 µM -2% | [1]; at 3.7 µM -6% | [1]; at 11.0 µM 5% | [1]; at 33.0 µM 20% | [1]; at 100.0 µM 46% | [2]; at 1.2 µM -11% | [2]; at 3.7 µM -13% | [2]; at 11.0 µM -25% | [2]; at 33.0 µM 1% | [2]; at 100.0 µM 39% | [3]; at 1.2 µM -4% | [3]; at 3.7 µM -4% | [3]; at 11.0 µM -4% | [3]; at 33.0 µM 1% | [3]; at 100.0 µM 27% | [16]; at 1.2 µM -18% | [16]; at 3.7 µM -19% | [16]; at 11.0 µM -17% | [16]; at 33.0 µM 13% | [16]; at 100.0 µM 62% | [5]; at 1.2 µM -13% | [5]; at 3.7 µM -14% | [5]; [17] 20% | [5]; at 11.0 µM 1% | [5]; at 33.0 µM 16% | [5]; at 50.0 µM 60.5% | [5]; at 100.0 µM 55% | [6]; at 1.2 µM -16% | [6]; at 3.7 µM -20% | [6]; at 11.0 µM -11% | [6]; at 33.0 µM 14% | [8]; at 1.2 µM -11% | [8]; at 3.7 µM -21% | [8]; at 11.0 µM -26% | [8]; at 33.0 µM -7% | [8]; at 100.0 µM -1% | [15]; at 1.2 µM -13% | [15]; at 3.7 µM -13% | [15]; at 11.0 µM -22% | [15]; at 33.0 µM 18% | [15]; at 50.0 µM 54.5% | [15]; at 100.0 µM 35% | [10]; at 1.2 µM -22% | [10]; at 3.7 µM -18% | [10]; at 11.0 µM -17% | [10]; at 33.0 µM 1% | [10]; at 100.0 µM 58% | [11]; at 1.2 µM -16% | [11]; at 3.7 µM -23% | [11]; at 11.0 µM -18% | [11]; at 33.0 µM -1% | [11]; at 100.0 µM 39% | [12]; at 1.2 µM -18%
active: [5]; [18] 94% | [6]; at 100.0 µM 73% | [7]; [17] 96% | [7]; [18] 99% | [7]; at 50.0 µM 80.1% | [15]; [17] 95% | [15]; [18] 99%
